PubChem BioAssay (Tox21)
Records with an inconclusive call do not appear. Calls of active or inactive are those of the source. Unless noted, calls follow the shape of the dose curve; as a rule, active = well fitted curve in the direction sought with a large enough effect in the repeat runs; inconclusive = weak or mixed curves; inactive = no such curve, though single readings can be large; an effect the other way counts as inactive or inconclusive.

Assays:
[1] = qHTS assay for small molecules that induce genotoxicity in human embryonic kidney cells expressing luciferase-tagged ATAD5 (AID 651632); also: nearly all actives have a fitted effect of over 15% in size
Procedure, shortened: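 ATAD5-luc HEK293T, 2,000 cells/well; cpd or DMSO pin-transferred; 16 hr, 37C/5% CO2; Amplite 30 min RT; luminescence.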

[2] = qHTS assay for small molecules that induce genotoxicity in human embryonic kidney cells expressing luciferase-tagged ATAD5 - cell viability (AID 651634; calls by dose curve; also: nearly all actives have a fitted effect of over 25% in size)
Procedure, shortened: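 Fluorescence from CellTiter-Fluor, reporting protease activity within live cells, served as the viability read-out. HEK293T cells carrying luciferase-tagged ATAD5 had been treated with compound for 15.5 hr at 37C.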

[3] = qHTS assay for small molecule disruptors of the mitochondrial membrane potential (AID 720635); also: potency is read from the fitted curve at half-maximal effect
Procedure, shortened: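 HepG2 cells (2,000/well) attached overnight at 37C, then took compound for 1 hr at 37C, 5% CO2. Mito-MPS dye was added for 30 min; fluorescence was read at 490/535 nm (monomers) and 540/590 nm (aggregates).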

[4] = qHTS assay to test for compound auto fluorescence at 590 nm (red) in HepG2 cells (AID 720674)
Procedure, shortened: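 Compound auto-fluorescence is scored relative to Rose Bengal sodium, measured at 540/590 nm in live HepG2 cultures after 1 hr compound contact (37 C, 5% CO2).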

[5] = qHTS assay to test for compound auto fluorescence at 535 nm (green) in HepG2 cells (AID 720675)
[6] = qHTS assay to test for compound auto fluorescence at 460 nm (blue) in HEK293 cells (AID 720678)
Procedure, shortened: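 Blue-channel (Ex/Em 405/460 nm) intensity measured in HEK293 cultures after overnight compound exposure at 37C; signal expressed relative to triamterene. Cells plated 2,000 per well in 10% dialyzed FBS medium and allowed 4-5 hr to attach.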

[7] = qHTS assay to test for compound auto fluorescence at 590 nm (red) in HEK293 cells (AID 720679)
Procedure, shortened: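 Red-channel autofluorescence (Ex/Em 540/590 nm; Rose Bengal sodium reference) was measured after overnight 37C, 5% CO2 exposure of attached HEK293 cells, 2,000 per well in medium with 10% dialyzed FBS.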

[8] = qHTS assay to test for compound auto fluorescence at 460 nm (blue) in HEK293 cell free culture (AID 720681)
Procedure, shortened: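 Test compounds were pinned into cell-free culture medium (DMEM with 10% FBS) and fluorescence was read directly at Ex/Em 405/460 nm. Signals were expressed as fluorescence equivalents of triamterene, with DMSO vehicle as control.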

[9] = qHTS assay to test for compound auto fluorescence at 535 nm (green) in HEK293 cell free culture (AID 720682)
Procedure, shortened: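 Each library compound, or DMSO control, is added by pintool to medium alone, comprising DMEM and 10% FBS. Emission at 535 nm following 485 nm excitation is quantified against fluorescein.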

[10] = qHTS assay to test for compound auto fluorescence at 590 nm (red) in HEK293 cell free culture (AID 720683)
Procedure, shortened: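 Tox21 10K library compounds were pinned into cell-free DMEM with 10% FBS and fluorescence was read at excitation 540 nm. Activity is expressed as Rose Bengal sodium equivalency.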

[11] = qHTS assay to test for compound auto fluorescence at 590 nm (red) in HepG2 cell free culture (AID 720684)
Procedure, shortened: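 Measured in medium alone (MEM containing 10% FBS) following pintool addition of compound; emission at 590 nm with 540 nm excitation, referenced to Rose Bengal sodium.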

[12] = qHTS assay to test for compound auto fluorescence at 460 nm (blue) in HepG2 cell free culture (AID 720685)
Procedure, shortened: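 Compound (23 nL) or DMSO pinned into cell-free MEM with 10% FBS; blue fluorescence read at 405/460 nm excitation/emission, expressed as auto-fluorescence equivalency to triamterene.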

[13] = qHTS assay to test for compound auto fluorescence at 535 nm (green) in HepG2 cell free culture (AID 720686)
[14] = qHTS assay to test for compound auto fluorescence at 460 nm (blue) in HepG2 cells (AID 720687)
Procedure, shortened: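 Cells (2,000/well in MEM with 10% FBS) attached overnight at 37 C, then were exposed to compound or DMSO for 1 hr at 37 C, 5% CO2. Fluorescence read at Ex/Em 405/460 nm, expressed as triamterene-equivalent signal.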

[15] = qHTS assay for small molecule agonists of the p53 signaling pathway - cell viability (AID 651633; calls by dose curve; also: nearly all actives have a fitted effect of over 30% in size; also: potency is read from the fitted curve at half-maximal effect)
Procedure, shortened: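 p53RE-bla cells, seeded at 4,000 per well and rested 5 h at 37 C/5% CO2, received compounds in DMSO for 16 h at 37 C. CellTiter-Glo was then added, and luminescence was read after 30 min at room temperature to gauge cytotoxicity.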

[16] = molecular target: Glucocorticoid receptor (Homo sapiens) (UniProt P04150); assay: qHTS assay to identify small molecule agonists of the glucocorticoid receptor (GR) signaling pathway (AID 720691; active = well fitted activation curve with a large enough effect in the signal ratio in the repeat runs, not every such curve was filed as active; the % refers to the signal ratio)
Sequence of Glucocorticoid receptor (Homo sapiens) (P04150 whole entry, looked up): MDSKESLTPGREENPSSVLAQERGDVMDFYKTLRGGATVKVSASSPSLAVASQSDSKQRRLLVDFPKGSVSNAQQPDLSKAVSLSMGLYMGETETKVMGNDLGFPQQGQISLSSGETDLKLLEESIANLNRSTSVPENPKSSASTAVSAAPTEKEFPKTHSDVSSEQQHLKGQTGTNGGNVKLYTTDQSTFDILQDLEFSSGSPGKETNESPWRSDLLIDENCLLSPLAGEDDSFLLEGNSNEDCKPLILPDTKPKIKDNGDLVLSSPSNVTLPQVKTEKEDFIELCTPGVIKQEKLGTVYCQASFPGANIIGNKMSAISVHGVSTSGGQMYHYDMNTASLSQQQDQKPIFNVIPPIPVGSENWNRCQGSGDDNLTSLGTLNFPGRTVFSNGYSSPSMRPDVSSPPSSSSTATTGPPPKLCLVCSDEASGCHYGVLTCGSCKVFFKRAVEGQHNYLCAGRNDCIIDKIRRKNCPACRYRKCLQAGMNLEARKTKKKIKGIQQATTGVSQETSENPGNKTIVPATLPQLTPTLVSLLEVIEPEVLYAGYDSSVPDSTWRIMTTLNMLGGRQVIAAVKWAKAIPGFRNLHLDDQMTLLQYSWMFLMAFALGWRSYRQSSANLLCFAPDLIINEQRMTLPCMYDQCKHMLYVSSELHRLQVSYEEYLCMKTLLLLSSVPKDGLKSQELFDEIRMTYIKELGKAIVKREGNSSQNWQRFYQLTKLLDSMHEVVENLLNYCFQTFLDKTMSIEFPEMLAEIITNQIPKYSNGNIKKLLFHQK
Procedure, shortened: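 Fluorescence intensity from LiveBLAzer B/G FRET substrate (2 h, room temperature) reports beta-lactamase expression driven by the glucocorticoid response element in GR-bla HeLa cells after 18 h compound exposure at 37 C.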

[17] = qHTS assay to test for compound auto fluorescence at 535 nm (green) in HEK293 cells (AID 720680)
[18] = molecular target: Glucocorticoid receptor (Homo sapiens) (UniProt P04150); assay: qHTS assay to identify small molecule antagonists of the glucocorticoid receptor (GR) signaling pathway (AID 720692; active = well fitted inhibition curve with a large enough effect in the signal ratio in the repeat runs, not every such curve was filed as active; the % refers to the signal ratio; also: potency is read from the fitted curve at half-maximal effect)
Procedure, shortened: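 HeLa GR-bla cells; cmpd + dex 5 nM final, 18 h 37 C; LiveBLAzer B/G FRET substrate 2 h RT; fluorescence intensity read. Antagonist mode, qHTS.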

[19] = qHTS assay for small molecule disruptors of the mitochondrial membrane potential - cell viability (AID 720634; calls by dose curve;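 also: human HepG2 liver cancer cells; series mostly up to about 83 µM; nearly all actives have a fitted effect of over 20% in size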)
Procedure, shortened: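 Cells: HepG2, 2,000/well, attached overnight. Compound 1 hr, 37 C/5% CO2. +m-MPI dye, +CellTiter-Glo 30 min RT. Readout: luminescence (ATP).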
% is scaled to controls: 0 for no effect and ±100 for the full control effect.

O=C(Nc1ccccc1)Nc1ccccc1
active: Potency [3] 1.73 µM
inactive: Potency [1] | Potency [2] | outcome [4] | outcome [5] | Potency [6] | outcome [7] | Potency [8] | outcome [9] | outcome [10] | outcome [11] | Potency [12] | outcome [13] | Potency [14]

CC(N)CN (stereo unspecified)
inactive: Potency [1] | Potency [15] | Potency [2] | outcome [5] | Potency [6] | outcome [7] | Potency [8] | outcome [9] | outcome [10] | outcome [11] | Potency [12] | outcome [13] | Potency [14] | Potency [16]

CC(CCc1ccc2c(c1)OCO2)NN (stereo unspecified)
inactive: Potency [1] | Potency [2] | Potency [3] | outcome [4] | outcome [5] | Potency [6] | outcome [7] | outcome [17] | Potency [8] | outcome [9] | outcome [10] | outcome [11] | Potency [12] | outcome [13] | Potency [14] | Potency [16] | Potency [18]

O=C(CS)OCCOC(=O)CS
inactive: Potency [15] | Potency [2] | Potency [19] | outcome [5] | Potency [6] | outcome [7] | Potency [8] | outcome [9] | outcome [10] | outcome [11] | Potency [12] | outcome [13] | Potency [14]

Cc1nccn1-c1ccc(Sc2cccc(C3(C(N)=O)CCOCC3)c2)cc1
inactive: Potency [15] | Potency [2] | Potency [19] | Potency [3] | outcome [4] | outcome [5] | Potency [6] | outcome [7] | Potency [8] | outcome [9] | outcome [10] | Potency [12] | outcome [13] | Potency [14] | Potency [16]
active: Potency [18] 24.5 µM

CCc1cccc(N(C)C(N)=Nc2cccc3ccccc23)c1
inactive: Potency [15] | Potency [2] | Potency [19] | Potency [3] | outcome [5] | Potency [6] | outcome [7] | outcome [17] | Potency [8] | outcome [9] | outcome [10] | outcome [11] | Potency [12] | outcome [13] | Potency [16] | Potency [18]

Oc1cc(O)c(Cl)cc1Cl
inactive: Potency [15] | Potency [2] | outcome [4] | outcome [5] | Potency [6] | outcome [7] | Potency [8] | outcome [9] | outcome [10] | outcome [11] | Potency [12] | outcome [13] | Potency [14] | Potency [16] | Potency [18]
active: Potency [3] 7.03 µM

COc1cc2[nH]c(=O)[nH]c(=O)c2cc1OC
inactive: Potency [15] | Potency [2] | Potency [3] | fluorescence, % of fluorescein control [5] -0.0154% [at 18.6 µM] | fluorescence, % of triamterene [6] -0.031% [at 18.6 µM] | fluorescence, % of fluorescent control [7] -0.538% [at 18.6 µM] | fluorescence, % of fluorescein [17] 0.0875% [at 18.6 µM] | fluorescence, % of fluorescent control [8] 0.0899% [at 18.6 µM] | activity change [9] 0.0939% [at 18.6 µM] | fluorescence, % of fluorescent control [10] 0.224% [at 18.6 µM] | fluorescence, % of Rose Bengal [11] 0.0628% [at 18.6 µM] | fluorescence, % of fluorescent control [12] -0.0173% [at 18.6 µM] | fluorescence, % of fluorescein control [13] -0.0155% [at 18.6 µM] | fluorescence, % of fluorescent control [14] 0.0151% [at 18.6 µM]

CC(C)(O)c1ccccc1CC[C@@H](SCC1(CC(=O)O)CC1)c1cccc(/C=C/c2ccc3ccc(Cl)cc3n2)c1
inactive: Potency [2] | outcome [4] | outcome [5] | Potency [6] | outcome [7] | outcome [17] | Potency [8] | outcome [9] | outcome [10] | outcome [11] | Potency [12] | outcome [13] | Potency [14]
active: Potency [15] 13.3 µM

O=c1[nH]c2ccc(S(=O)CCN3CCC(Cc4ccc(F)cc4)CC3)cc2o1 (stereo unspecified)
inactive: Potency [15] | Potency [2] | Potency [19] | outcome [4] | outcome [5] | Potency [6] | outcome [7] | outcome [17] | Potency [8] | outcome [9] | outcome [10] | outcome [11] | Potency [12] | outcome [13] | Potency [14] | Potency [16] | Potency [18]
